# The list is not random: actives were taken first. Their share in the collection is about 2.2%.
# Efflux pump inh – inhibitors of Candida antifungal efflux pumps expressed in yeast | S. cerevisiae Candida pump triplex, Nile Red efflux | actives 0.44% (n = 330,000) | AID 485275 | inhibition, % at 10 µM;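 active means plate passing quality check with inhibition over a set limit, or well fluorescence over plate mean plus 4 SD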;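 further: Nile Red retained in pooled yeast measured as flow cytometry median fluorescence; 0% = buffer negative control and 100% = Enniatin B positive control; higher means more Nile Red kept so more efflux inhibition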
# sPLA2-III inh – Inhibits HGIII-sPLA2 liposome hydrolysis, primary screen. Q9NZ20. QFRET BODIPY PC-A2 liposome hydrolysis, fluorescence. inhibition, % at 12.2 µM. actives 0.56% (n = 370,000). AID 743126;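 active means inhibition above mean plus 3 SD of compounds lying within the high and low control bounds, cut at about 19% in these data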;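 further: 0% = median of test compound wells and 100% = no enzyme DMSO wells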
# Target sequence (Q9NZ20 whole entry, looked up): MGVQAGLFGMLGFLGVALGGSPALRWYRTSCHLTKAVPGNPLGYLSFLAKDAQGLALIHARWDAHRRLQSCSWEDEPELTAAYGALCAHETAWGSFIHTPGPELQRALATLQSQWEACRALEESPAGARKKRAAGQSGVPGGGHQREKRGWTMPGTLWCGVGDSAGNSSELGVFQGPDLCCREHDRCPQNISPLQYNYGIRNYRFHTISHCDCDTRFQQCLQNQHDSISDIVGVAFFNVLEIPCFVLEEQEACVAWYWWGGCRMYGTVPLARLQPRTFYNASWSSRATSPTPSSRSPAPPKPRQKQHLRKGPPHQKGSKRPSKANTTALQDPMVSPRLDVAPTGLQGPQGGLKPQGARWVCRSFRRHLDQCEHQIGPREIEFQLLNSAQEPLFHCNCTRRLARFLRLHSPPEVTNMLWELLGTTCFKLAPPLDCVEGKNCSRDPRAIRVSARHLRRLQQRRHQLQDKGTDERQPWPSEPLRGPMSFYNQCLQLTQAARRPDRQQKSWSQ
# SUMO Mot1 rescue – SUMOylation pathway inhibition by Mot1-301 growth rescue; S. cerevisiae Mot1-301 growth rescue, ATP luminescence, 38.5C; percent above DMSO median, 100 means doubled; growth rescue, % at 18.8 µM; AID 2716; actives 1% (n = 320,000);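 active means every valid replicate shows activation above 250% relative to neutral control wells; inactive means the rest, any valid replicate at or below 250%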;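 further: OY570 slx delta 5 strain wells were the positive control but not used for scaling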
# SKN-1 block – C. elegans SKN-1 inhibition. C. elegans VP596 Pgst-4::GFP/RFP ratio, acrylamide-induced, 24 h. inhibition, % at 21.8 µM. actives 0.49% (n = 360,000). AID 624304;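 active means interference check ratio from 0.5 to 1.5 plus GFP to RFP signal ratio inhibition reaching or exceeding a fixed threshold, cut at about 30% in these data, passing the limit was not always enough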
# Mot1 SUMO dose – inhibits SUMO pathway, affecting Mot1-301 yeast growth. growth activity, percent, % at 42 µM. S. cerevisiae Mot1-301 galactose growth, ATP luminescence, 24 h; -100 = growth of slx-deleted rescue strain. AID 493004. shares compounds with SUMO Mot1 rescue. 2,300 tested, under 10 active;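 active means Signal drops as the depositor expects, and the fitted half-maximal dose is no more than ten times the top valid tested dose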;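 further: more negative values mean stronger growth rescue toward the control strain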
# The depositor's hits bear a star; i = inactive; x = no result shown; + = active, no number.
SMILES,Efflux pump inh,sPLA2-III inh,SUMO Mot1 rescue,SKN-1 block,Mot1 SUMO dose
COc1ccc(CCNCC(O)COc2cccc(C(C)=O)c2)cc1OC (configuration not stated),0,9,1,14,x
NC(=O)CN1CCOCCN(CC(N)=O)CCOCC1,0,x,410*,x,0
N=c1c(C(=O)NCc2ccc3c(c2)OCO3)cc2c(=O)n3ccccc3nc2n1Cc1cccnc1,0,0,-14,10,x
CCCCNC(=O)N1CCC(CCC(=O)N(C)Cc2ccccc2)CC1,0,-2,375*,-4,-1
CCOC(=O)c1[nH]c2ccc(F)cc2c1NC(=O)CCN1CCOCC1,0,1,383*,-19,0
Cc1ccc(NC(=O)Cn2c(=O)cnc3ccccc32)cc1S(=O)(=O)N1CCCCC1,0,-7,x,14,x
CCOC(=O)C1=C(C)Nc2ncnn2C1/C=C/c1ccccc1 (configuration not stated),-1,2,613*,10,0
N=c1n(CCCOc2ccc(Br)cc2)c2ccccc2n1CC(N)=O,0,5,363*,-10,0
CC(C)c1ccc(-c2cc(C(=O)N3CCOCC3)c3cc(Br)ccc3n2)cc1,0,1,614*,3,0
O=C(NC1CCCCCC1)C1CCN(S(=O)(=O)c2cccc3cccnc23)CC1,0,11,561*,-4,1
C[C@H]1COc2c3ccccc3nn21,x,6,x,x,x
Cc1ccc(C(=O)Nc2cccc([N+](=O)[O-])c2)cc1S(=O)(=O)Nc1ccc(NC(=O)c2ccccc2)cc1,-18,-61,-14,14,x
COc1cc2c(cc1OC)C(c1ccc(SC)cc1)CC(=O)N2 (configuration not stated),0,5,666*,2,-1
CCOC(=O)c1c(CN2CCCCC2)n(C)c2cc(Br)c(O)c(CN(C)C)c12,0,x,472*,-5,0
O=C(Nc1nnc(COc2ccc(Cl)cc2)s1)c1cccs1,0,-1,-14,29,x
O=C(NCc1ccc(Cl)cc1)C1C2C=CC3(CN(Cc4ccccc4)C(=O)C13)O2 (configuration not stated),x,1,x,x,x
COc1ccc(S(=O)(=O)N2CCCc3nc(-c4ccccc4)ccc32)cc1,x,-6,x,x,x
O=S(=O)(CCN1CCCCC1)Oc1ccc(Cl)cc1Cl,0,7,922*,13,1
CCN(CC)c1ccc(C=C2C(=O)OC(c3ccccc3)OC2=O)cc1 (configuration not stated),0,1,+,23,0
COc1ccccc1NC(NC(=O)c1ccco1)C(=O)c1ccccc1 (configuration not stated),0,-5,839*,8,0
O=C(/C=C/Nc1ccccc1O)c1ccco1,0,2,-6,6,x
COC(=O)c1sc(NC(=O)c2ccc(Cn3cc(Cl)cn3)o2)c(C#N)c1C,0,-16,+,-21,-1
O=C1NC(c2ccccc2)C(C(=O)c2cccs2)C(O)(C(F)(F)F)N1 (configuration not stated),0,10,374*,-9,0
CCNS(=O)(=O)c1ccc(CCC(=O)NCc2ccncc2)cc1,0,-1,-9,-13,x
CCCCN1CNC(=S)N(CCc2ccc(OCC)c(OCC)c2)C1,0,19,-32,6,x
COc1ccc(NC(=O)COc2cc(C)cc(C)c2)cc1S(=O)(=O)N1CCCCC1,0,-6,530*,-8,1
O=C(COc1ncnc2ccccc12)Nc1ccc(Cl)c(S(=O)(=O)N2CCOCC2)c1,0,3,384*,1,0
COc1ccc(NS(=O)(=O)c2cccc(C(=O)NCCCn3ccnc3)c2)cc1,0,2,452*,7,0
CC(=O)N1c2ccc(S(=O)(=O)NCC3CCC(C(=O)Nc4cccc(C)n4)CC3)cc2CC1C (configuration not stated),0,-7,-6,7,x
CC(C)C(=O)Nc1ccc(-c2nc3cccnc3o2)cc1,0,8,666*,-14,-1

# High-throughput results from PubChem.
